Reference: paper PMC7862700, “An all-to-all approach to the identification of sequence-specific readers for epigenetic DNA modifications on cytosine”

Tests used:
Assay in all cases: DAPPL (digital affinity profiling via proximity ligation, sequencing); 10 mM Tris-HCl pH 7.5, 50 mM NaCl, 1 mM DTT, 4% glycerol, room temperature, 30 min; GST-TFs on glutathione beads, 16-mer random dsDNA library, 0.1% formaldehyde crosslink after washing; high values mean tight binding
FEV = target: T1, FEV (Homo sapiens, UniProt Q99581 1-238); details: protein: recombinant; tags: N-terminal GST; dsDNA, one strand shown
T1 sequence: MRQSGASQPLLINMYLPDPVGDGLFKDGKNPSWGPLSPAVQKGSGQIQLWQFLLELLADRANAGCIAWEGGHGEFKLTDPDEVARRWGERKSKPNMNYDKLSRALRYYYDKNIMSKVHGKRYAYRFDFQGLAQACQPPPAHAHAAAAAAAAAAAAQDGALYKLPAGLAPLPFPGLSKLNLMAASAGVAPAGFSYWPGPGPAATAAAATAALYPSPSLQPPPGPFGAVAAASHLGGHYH
Summary of the method: (§1)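 Beads coated with glutathione captured GST-fused human transcription factors that had been expressed in yeast, and the factors were then given DNA barcodes and pooled with a tag-only sample. The pools were incubated with 200 nmole of a random double-stranded 16-mer DNA library in Tris/NaCl/DTT/glycerol buffer for 30 min at room temperature, washed, crosslinked with 0.1% formaldehyde and proximity-ligated with BsaI/T4 ligase at 37 °C for 1 h. PCR amplification and Illumina NextSeq500 sequencing came last. Binding signal is each hexamer's read frequency for a factor divided by its frequency for the tag-only sample.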

ETV5 = ETV5 (Homo sapiens, UniProt P41161 1-510); details: protein: recombinant; tags: N-terminal GST; dsDNA, one strand shown
Summary of the method: as §1

HSF1 = HSF1 (Homo sapiens, UniProt Q00613 1-529); details: protein: recombinant; tags: N-terminal GST; chain copies: 3; dsDNA, one strand shown
Summary of the method: as §1

SPIC = target: T2, SPIC (Homo sapiens, UniProt Q8N5J4 1-248); details: protein: recombinant; tags: N-terminal GST; dsDNA, one strand shown
T2 sequence: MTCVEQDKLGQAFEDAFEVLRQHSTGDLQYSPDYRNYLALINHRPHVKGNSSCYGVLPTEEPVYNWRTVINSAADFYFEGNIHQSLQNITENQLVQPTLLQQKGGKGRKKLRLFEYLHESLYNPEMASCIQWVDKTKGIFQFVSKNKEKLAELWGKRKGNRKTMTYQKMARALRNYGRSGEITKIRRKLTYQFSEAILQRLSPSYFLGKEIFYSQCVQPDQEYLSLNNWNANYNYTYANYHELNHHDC
Summary of the method: as §1

ELF4 = ELF4 (Homo sapiens, UniProt Q99607 1-663); details: protein: recombinant; tags: N-terminal GST; dsDNA, one strand shown
Summary of the method: as §1

ELK4 = target: T3, ELK4 (Homo sapiens, UniProt P28324-2 1-405); details: protein: recombinant; tags: N-terminal GST; dsDNA, one strand shown
T3 sequence: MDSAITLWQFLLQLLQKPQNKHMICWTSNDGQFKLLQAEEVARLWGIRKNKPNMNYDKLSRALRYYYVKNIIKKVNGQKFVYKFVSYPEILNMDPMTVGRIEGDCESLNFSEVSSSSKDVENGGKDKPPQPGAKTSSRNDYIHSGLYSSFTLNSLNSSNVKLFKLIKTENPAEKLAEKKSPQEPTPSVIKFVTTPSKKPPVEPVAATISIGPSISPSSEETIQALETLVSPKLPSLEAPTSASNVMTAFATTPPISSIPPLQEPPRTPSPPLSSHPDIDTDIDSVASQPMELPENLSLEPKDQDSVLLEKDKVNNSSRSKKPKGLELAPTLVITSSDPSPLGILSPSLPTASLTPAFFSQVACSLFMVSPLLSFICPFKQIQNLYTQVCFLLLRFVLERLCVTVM
Summary of the method: as §1

ETV2 = target: T4, ETV2 (Homo sapiens, UniProt O00321 1-342); details: protein: recombinant; tags: N-terminal GST; dsDNA, one strand shown
T4 sequence: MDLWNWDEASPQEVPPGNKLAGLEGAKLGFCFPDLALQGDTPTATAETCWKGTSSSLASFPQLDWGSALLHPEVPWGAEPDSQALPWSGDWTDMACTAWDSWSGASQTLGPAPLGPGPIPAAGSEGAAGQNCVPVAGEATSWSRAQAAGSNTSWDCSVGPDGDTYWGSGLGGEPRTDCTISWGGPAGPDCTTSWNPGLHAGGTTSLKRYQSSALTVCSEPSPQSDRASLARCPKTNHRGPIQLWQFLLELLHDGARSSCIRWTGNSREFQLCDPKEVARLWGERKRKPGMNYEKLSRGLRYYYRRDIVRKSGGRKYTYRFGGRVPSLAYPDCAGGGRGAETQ
Summary of the method: as §1

ELF3 = target: T5, ELF3 (Homo sapiens, UniProt P78545 1-371); details: protein: recombinant; tags: N-terminal GST; dsDNA, one strand shown
T5 sequence: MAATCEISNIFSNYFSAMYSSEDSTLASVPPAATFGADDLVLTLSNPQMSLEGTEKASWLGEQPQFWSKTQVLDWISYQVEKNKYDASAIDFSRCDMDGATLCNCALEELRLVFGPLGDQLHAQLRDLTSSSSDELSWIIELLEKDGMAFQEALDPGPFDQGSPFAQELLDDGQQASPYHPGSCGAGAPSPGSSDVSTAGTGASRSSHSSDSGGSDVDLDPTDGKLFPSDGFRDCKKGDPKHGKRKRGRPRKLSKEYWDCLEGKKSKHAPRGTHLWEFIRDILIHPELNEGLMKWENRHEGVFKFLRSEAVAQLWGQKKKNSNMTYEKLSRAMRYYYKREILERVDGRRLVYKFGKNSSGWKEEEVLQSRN
Summary of the method: as §1

CRX = CRX (Homo sapiens, UniProt O43186 1-299); details: protein: recombinant; tags: N-terminal GST; dsDNA, one strand shown
Summary of the method: as §1

ETV1 = ETV1 (Homo sapiens, UniProt P50549 1-477); details: protein: recombinant; tags: N-terminal GST; dsDNA, one strand shown
Summary of the method: as §1

ERF = target: T6, ERF (Homo sapiens, UniProt P50548 1-548); details: protein: recombinant; tags: N-terminal GST; dsDNA, one strand shown
T6 sequence: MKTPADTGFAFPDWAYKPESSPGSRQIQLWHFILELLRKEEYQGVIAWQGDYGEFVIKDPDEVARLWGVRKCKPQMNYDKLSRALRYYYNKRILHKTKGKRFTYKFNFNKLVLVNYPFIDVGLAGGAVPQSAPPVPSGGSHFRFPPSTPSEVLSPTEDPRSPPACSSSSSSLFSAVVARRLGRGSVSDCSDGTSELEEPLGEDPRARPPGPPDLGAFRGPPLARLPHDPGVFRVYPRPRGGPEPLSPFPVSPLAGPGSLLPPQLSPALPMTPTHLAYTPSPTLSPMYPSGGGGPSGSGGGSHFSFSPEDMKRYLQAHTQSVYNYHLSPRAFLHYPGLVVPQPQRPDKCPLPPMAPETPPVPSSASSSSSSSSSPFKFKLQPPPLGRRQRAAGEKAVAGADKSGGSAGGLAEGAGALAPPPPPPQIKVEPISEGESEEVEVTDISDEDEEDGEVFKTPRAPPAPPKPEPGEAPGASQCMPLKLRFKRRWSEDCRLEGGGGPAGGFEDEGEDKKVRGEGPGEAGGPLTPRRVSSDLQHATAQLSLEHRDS
Summary of the method: as §1

ETV3L = target: T7, ETV3L (Homo sapiens, UniProt Q6ZN32 1-361); details: protein: recombinant; tags: N-terminal GST; dsDNA, one strand shown
T7 sequence: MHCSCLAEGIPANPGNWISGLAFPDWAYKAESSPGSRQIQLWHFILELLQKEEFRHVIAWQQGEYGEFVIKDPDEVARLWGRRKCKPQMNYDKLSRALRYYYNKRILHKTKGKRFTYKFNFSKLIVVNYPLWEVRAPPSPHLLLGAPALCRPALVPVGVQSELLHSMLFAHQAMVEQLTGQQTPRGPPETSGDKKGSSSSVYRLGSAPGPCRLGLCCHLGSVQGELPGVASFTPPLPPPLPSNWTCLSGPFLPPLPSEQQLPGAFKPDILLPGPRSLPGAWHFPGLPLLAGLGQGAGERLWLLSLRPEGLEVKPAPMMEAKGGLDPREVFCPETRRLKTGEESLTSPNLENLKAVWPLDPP
Summary of the method: as §1

ETS2 = target: T8, ETS2 (Homo sapiens, UniProt P15036 1-469); details: protein: recombinant; tags: N-terminal GST; dsDNA, one strand shown
T8 sequence: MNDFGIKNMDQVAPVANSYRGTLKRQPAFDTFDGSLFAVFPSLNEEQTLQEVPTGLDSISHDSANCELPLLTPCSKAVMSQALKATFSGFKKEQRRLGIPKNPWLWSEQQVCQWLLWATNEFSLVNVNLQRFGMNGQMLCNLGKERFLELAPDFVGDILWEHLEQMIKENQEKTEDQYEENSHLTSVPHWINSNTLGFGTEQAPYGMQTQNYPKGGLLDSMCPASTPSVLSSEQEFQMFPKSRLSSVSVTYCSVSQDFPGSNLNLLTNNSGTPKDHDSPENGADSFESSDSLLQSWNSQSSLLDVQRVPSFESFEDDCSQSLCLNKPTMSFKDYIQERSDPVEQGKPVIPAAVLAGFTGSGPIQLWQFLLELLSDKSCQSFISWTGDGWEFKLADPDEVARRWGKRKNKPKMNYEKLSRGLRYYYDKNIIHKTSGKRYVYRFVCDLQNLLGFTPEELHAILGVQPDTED
Summary of the method: as §1

SPDEF = target: T9, SPDEF (Homo sapiens, UniProt O95238 1-335); details: protein: recombinant; tags: N-terminal GST; dsDNA, one strand shown
T9 sequence: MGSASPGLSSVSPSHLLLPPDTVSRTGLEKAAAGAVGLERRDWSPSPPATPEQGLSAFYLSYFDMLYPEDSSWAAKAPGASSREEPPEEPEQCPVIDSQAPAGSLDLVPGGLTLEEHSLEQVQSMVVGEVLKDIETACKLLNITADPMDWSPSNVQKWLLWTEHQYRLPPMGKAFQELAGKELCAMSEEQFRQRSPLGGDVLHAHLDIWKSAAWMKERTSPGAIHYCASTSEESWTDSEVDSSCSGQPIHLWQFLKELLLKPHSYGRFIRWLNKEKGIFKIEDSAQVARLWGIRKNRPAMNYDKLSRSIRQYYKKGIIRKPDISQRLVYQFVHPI
Summary of the method: as §1

ETV7 = target: T10, ETV7 (Homo sapiens, UniProt Q9Y603 1-341); details: protein: recombinant; tags: N-terminal GST; dsDNA, one strand shown
T10 sequence: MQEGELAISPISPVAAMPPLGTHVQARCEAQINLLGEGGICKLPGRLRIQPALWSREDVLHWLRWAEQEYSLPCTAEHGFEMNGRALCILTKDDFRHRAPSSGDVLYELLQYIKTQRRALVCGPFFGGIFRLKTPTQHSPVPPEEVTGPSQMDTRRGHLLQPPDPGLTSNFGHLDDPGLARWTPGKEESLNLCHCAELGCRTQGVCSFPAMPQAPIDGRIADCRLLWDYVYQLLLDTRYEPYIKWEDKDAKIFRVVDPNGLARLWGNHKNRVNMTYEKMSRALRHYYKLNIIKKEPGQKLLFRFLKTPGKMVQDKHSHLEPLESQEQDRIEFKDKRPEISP
Summary of the method: as §1

ELF5 = target: T11, ELF5 (Homo sapiens, UniProt Q9UKW6-2 1-255); details: protein: recombinant; tags: N-terminal GST; dsDNA, one strand shown
T11 sequence: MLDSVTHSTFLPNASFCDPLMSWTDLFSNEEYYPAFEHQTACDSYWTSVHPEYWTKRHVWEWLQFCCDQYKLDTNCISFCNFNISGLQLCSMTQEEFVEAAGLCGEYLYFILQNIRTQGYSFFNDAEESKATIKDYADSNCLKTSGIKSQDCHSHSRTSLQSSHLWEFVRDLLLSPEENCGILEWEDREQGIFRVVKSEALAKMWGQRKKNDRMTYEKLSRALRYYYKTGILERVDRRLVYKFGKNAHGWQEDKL
Summary of the method: as §1

ETV3 = target: T12, ETV3 (Homo sapiens, UniProt P41162-2 1-143); details: protein: recombinant; tags: N-terminal GST; dsDNA, one strand shown
T12 sequence: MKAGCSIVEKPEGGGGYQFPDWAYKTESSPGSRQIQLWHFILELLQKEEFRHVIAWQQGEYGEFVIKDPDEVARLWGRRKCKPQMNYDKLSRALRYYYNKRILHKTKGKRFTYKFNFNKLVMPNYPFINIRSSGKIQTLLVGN
Summary of the method: as §1

ETV6 = ETV6 (Homo sapiens, UniProt P41212 1-452); details: protein: recombinant; tags: N-terminal GST; dsDNA, one strand shown
Summary of the method: as §1

ETV5, sequence (P41161 whole entry): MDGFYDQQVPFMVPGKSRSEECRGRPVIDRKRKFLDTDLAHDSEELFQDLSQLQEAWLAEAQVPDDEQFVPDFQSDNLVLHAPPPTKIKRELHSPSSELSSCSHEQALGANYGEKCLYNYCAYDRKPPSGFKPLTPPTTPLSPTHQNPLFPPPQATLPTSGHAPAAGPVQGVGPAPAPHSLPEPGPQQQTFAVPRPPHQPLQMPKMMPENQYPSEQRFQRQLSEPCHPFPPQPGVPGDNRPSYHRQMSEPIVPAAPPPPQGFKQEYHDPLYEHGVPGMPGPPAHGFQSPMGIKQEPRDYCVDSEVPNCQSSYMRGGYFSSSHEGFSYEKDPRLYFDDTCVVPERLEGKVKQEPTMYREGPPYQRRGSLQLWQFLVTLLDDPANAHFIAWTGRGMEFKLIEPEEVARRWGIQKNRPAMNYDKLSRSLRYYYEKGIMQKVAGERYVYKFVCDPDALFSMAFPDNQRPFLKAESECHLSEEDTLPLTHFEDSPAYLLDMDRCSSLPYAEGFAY
HSF1, sequence (Q00613 whole entry): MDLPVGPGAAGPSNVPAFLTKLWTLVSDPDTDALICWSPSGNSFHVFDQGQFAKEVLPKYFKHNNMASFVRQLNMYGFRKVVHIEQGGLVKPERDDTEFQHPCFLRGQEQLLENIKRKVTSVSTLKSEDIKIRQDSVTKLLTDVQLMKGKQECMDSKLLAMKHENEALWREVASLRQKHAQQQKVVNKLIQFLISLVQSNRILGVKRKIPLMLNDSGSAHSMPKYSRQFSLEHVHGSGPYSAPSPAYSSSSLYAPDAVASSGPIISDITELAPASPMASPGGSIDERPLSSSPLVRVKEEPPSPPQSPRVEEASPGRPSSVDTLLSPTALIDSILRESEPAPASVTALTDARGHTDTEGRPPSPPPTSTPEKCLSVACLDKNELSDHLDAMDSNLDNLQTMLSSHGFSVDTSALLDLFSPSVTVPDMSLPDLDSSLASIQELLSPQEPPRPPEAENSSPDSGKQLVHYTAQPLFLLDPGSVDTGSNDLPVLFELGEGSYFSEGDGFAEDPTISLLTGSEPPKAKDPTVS
ETV6, sequence (P41212 whole entry): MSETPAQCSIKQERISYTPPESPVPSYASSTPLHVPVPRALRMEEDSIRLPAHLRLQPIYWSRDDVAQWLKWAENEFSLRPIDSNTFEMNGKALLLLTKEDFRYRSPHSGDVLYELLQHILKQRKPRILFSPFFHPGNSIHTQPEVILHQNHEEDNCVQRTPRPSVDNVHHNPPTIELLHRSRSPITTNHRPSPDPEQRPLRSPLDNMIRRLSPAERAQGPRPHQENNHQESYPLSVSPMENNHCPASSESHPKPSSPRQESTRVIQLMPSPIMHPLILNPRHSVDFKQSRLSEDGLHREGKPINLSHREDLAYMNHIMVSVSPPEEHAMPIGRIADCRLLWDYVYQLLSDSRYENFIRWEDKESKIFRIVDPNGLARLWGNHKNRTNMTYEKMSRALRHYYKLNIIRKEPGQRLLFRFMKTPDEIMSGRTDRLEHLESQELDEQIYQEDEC
ETV1, sequence (P50549 whole entry): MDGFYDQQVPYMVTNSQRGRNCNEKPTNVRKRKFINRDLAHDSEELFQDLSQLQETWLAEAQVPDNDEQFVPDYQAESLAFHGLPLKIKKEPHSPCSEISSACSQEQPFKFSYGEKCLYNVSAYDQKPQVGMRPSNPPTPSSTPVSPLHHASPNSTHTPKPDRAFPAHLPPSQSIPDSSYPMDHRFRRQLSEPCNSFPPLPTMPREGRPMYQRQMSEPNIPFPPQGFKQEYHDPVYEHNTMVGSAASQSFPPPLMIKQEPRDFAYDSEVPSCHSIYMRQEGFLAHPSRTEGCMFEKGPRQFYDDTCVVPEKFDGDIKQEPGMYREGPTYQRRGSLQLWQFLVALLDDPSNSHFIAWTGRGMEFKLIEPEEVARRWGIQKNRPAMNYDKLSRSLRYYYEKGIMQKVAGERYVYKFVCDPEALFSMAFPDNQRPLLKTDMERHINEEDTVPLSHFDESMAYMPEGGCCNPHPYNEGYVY
ELF4, sequence (Q99607 whole entry): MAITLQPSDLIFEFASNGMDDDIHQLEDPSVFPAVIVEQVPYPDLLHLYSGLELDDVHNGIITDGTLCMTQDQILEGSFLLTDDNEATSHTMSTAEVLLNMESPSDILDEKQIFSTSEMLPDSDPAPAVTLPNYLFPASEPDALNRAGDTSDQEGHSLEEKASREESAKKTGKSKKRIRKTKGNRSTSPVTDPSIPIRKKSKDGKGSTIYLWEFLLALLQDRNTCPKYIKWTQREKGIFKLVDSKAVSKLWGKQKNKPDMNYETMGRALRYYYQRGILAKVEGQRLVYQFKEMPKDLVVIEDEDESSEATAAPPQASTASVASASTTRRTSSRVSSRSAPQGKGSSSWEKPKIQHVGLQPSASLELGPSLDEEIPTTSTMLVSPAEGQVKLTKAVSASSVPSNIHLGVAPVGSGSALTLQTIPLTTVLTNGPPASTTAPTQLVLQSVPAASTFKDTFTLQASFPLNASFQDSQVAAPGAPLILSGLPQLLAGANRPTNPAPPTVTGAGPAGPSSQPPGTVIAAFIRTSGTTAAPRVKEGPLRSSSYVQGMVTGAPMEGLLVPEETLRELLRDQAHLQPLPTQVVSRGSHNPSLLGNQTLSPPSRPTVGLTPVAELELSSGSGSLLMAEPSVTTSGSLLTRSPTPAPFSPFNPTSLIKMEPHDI
CRX, sequence (O43186 whole entry): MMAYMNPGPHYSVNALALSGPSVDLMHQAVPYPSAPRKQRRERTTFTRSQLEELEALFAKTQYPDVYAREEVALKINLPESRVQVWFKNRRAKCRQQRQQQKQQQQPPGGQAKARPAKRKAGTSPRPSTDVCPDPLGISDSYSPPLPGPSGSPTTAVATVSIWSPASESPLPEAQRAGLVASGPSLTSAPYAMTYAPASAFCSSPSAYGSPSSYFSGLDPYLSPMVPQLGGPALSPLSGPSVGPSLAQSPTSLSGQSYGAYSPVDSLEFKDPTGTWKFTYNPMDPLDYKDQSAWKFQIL

TCTTGT
binding signal (FEV): 1.52 fold enrichment (6-mer frequency, TF over GST control) | binding signal (ETV5): 1.49 fold enrichment (6-mer frequency, TF over GST control) | binding signal (HSF1): 1.55 fold enrichment (6-mer frequency, TF over GST control) | binding signal (SPIC): 1.39 fold enrichment (6-mer frequency, TF over GST control) | binding signal (ELF4): 1.66 fold enrichment (6-mer frequency, TF over GST control) | binding signal (ELK4): 1.49 fold enrichment (6-mer frequency, TF over GST control) | binding signal (ETV2): 1.4 fold enrichment (6-mer frequency, TF over GST control) | binding signal (ELF3): 1.55 fold enrichment (6-mer frequency, TF over GST control) | binding signal (CRX): 1.48 fold enrichment (6-mer frequency, TF over GST control) | binding signal (ETV1): 1.57 fold enrichment (6-mer frequency, TF over GST control) | binding signal (ERF): 1.68 fold enrichment (6-mer frequency, TF over GST control) | binding signal (ETV3L): 1.61 fold enrichment (6-mer frequency, TF over GST control) | binding signal (ETS2): 1.47 fold enrichment (6-mer frequency, TF over GST control) | binding signal (SPDEF): 1.57 fold enrichment (6-mer frequency, TF over GST control) | binding signal (ETV7): 1.57 fold enrichment (6-mer frequency, TF over GST control) | binding signal (ELF5): 1.42 fold enrichment (6-mer frequency, TF over GST control) | binding signal (ETV3): 1.5 fold enrichment (6-mer frequency, TF over GST control) | binding signal (ETV6): 1.48 fold enrichment (6-mer frequency, TF over GST control)
